Tests used:
Type in all cases: functional
Plasmodium falciparum [1] = assay: GSK_TCMDC: Inhibition of Plasmodium falciparum 3D7 in whole red blood cells, using parasite LDH activity as an index of growth. Test compounds present at 2uM
Plasmodium falciparum [2] = assay: GSK_TCMDC: Inhibition of Plasmodium falciparum Dd2 in whole red blood cells, using parasite LDH activity as an index of growth. Test compounds present at 2uM
HepG2 = assay: GSK_TCMDC: Percent inhibition of human HepG2 cell line. Test compounds present at 10uM.

Compound	Inhibition (Plasmodium falciparum [1]) [%]	Inhibition (Plasmodium falciparum [2]) [%]	Inhibition (HepG2) [%]
CCCCOc1ccc(CNCCCCCCNCc2ccc(OCCCC)c3ccccc23)c2ccccc12.CS(=O)(=O)O	81	49	100
CC(=O)Nc1nc(C(=O)Nc2ccc(-c3ccc(-c4nc5cccc(C)c5[nH]4)cc3)cc2)cs1	100	53	42
CCCCCCCC1CC(CC(=O)Nc2ccnc3ccc(OC)cc23)CN1C(=O)OC(C)(C)C (stereo not drawn)	100	34	1
N#Cc1cccc(C(=O)Nc2cccc(-c3ccc(C(=O)NCCCN4CCOCC4)cc3)c2)c1	96	21	21
CC(=O)Nc1ccc(C(=O)Nc2cccc(-c3ccc(-c4nc5cc(F)ccc5[nH]4)cc3)c2)cn1	99	99	10
COc1ccccc1CCNc1nc(C)cc(N[C@@H](CC(C)C)C(=O)NCc2cccs2)n1.O=C(O)C(F)(F)F	96	31	20
COc1ccc2c(ccc3c2ncc2c(=O)n(-c4ccccc4)[nH]c23)c1	95	92	0
COc1cc(NC(=O)c2c(-c3c(Cl)cccc3Cl)noc2C)c(OC)cc1Cl	85	67	4
O=C(O)C(F)(F)F.O=S(=O)(NCCN1CCCC1)c1cccc(-c2ccc(CNCc3ccsc3)cc2)c1	100	31	33
CC(=O)N1CCN(c2ccc(NC(=O)c3oc(-c4ccccc4)nc3C(F)(F)F)cn2)CC1	92	93	0
Clc1ccc2c(Cl)c(CNCCCNc3nc4ccccc4[nH]3)[nH]c2c1	100	7	38
CNC(=O)CC(=O)NCCc1ccc(Cl)cc1	99	1	0
CC(=NNC(S)=Nc1ccccc1Cl)c1ccccn1	100	99	69
OC(CNc1ccnc(Nc2ccccc2)n1)c1cccc(C(F)(F)F)c1 (stereo not drawn)	100	61	16
COc1ccc(CNCCCCCCCNCc2ccc(Cl)c(Cl)c2)cc1Cl	90	18	27
COc1cccc(CN(C(=O)Nc2ccccc2F)[C@H]2C[C@H]3C(=O)Nc4cc(F)ccc4C(=O)N3C2)c1	93	75	0
Br.CC1(C)NC(N)=NC(=N)N1OCCOc1cccc(C(F)(F)F)c1	93	97	67
COc1ccc(Nc2nccc(N3CCC(NC(=O)c4cc5ccccc5s4)C3)n2)cc1 (stereo not drawn)	99	86	1
COc1ccc2nccc(N/N=C/c3ccccc3[N+](=O)[O-])c2c1	100	100	67
CN(c1ccccc1C(=O)Nc1cc(Cl)ccc1Oc1ccccc1)S(=O)(=O)c1ccccc1	99	42	47
COc1ccc2c(c1)OC(C)(C)CC2=NOS(=O)(=O)c1ccc(C)cc1	97	12	10

Compound	Inhibition (Plasmodium falciparum [1]) [%]	Inhibition (Plasmodium falciparum [2]) [%]	Inhibition (HepG2) [%]
Cc1ccc(NC(=O)c2ccc(CN3CCCN(Cc4cccc(C#N)c4)CC3)cc2)cc1F.O=C(O)C(F)(F)F	98	19	49
COc1ccc2ncc(C#N)c(CCN3CCC(NCc4cnc5c(c4)OCCO5)CC3)c2n1.Cl	91	24	3
Cc1cc(-c2ccc(O)c(CNC3CCCCC3)c2)cnc1N	100	100	27
COc1cccc(CNC[C@@H](O)[C@H](Cc2ccccc2)NC(=O)c2cc3c4c(c2)c(C(C)C)cn4CCS(=O)(=O)N3C)c1.O=CO	98	98	21
CCC1CN2CCc3c([nH]c4ccccc34)C2CC1CC1=NCCc2c1[nH]c1ccccc21.Cl (stereo not drawn)	100	47	20
CN(CCCCN)Cc1ccc(-c2ccc(Cl)cc2)cc1	97	20	96
FC(F)(F)c1ccc2[nH]c(-c3ccc(-c4cccc(CNCc5ccccc5)c4)cc3)nc2c1.O=C(O)C(F)(F)F	100	43	0
Cc1noc(C)c1-c1cccc(CNCc2cccc(-c3ccc(-c4nc5cccc(C)c5[nH]4)cc3)c2)c1.O=C(O)C(F)(F)F	100	69	24
Cc1cc(N[C@@H](CC(C)C)C(=O)NCCOc2ccccc2)nc(NCCc2ccc(F)cc2)n1.O=C(O)C(F)(F)F	95	54	25
Oc1ccc(Br)cc1C(O)CNCc1ccccc1OCc1ccccc1 (stereo not drawn)	100	100	25
CCOC(=O)NC1=NC(C)(C)N(OCCCOc2ccc(C)cc2C)C(NC(=O)OCC)=N1	95	98	63
COc1ccc(OCC(=O)Nc2cc(-c3nc4ccccc4[nH]3)ccc2Cl)cc1	94	33	18
O=C(N[C@@H](Cc1ccccc1)C(=O)NC1CCCc2ccccc21)c1ccc(O)c(-c2ccc(Cl)c(Cl)c2)c1 (stereo partly drawn)	97	99	0
CCOc1cc(CC)ccc1C1CCN(CCN2CCC(NC(=O)c3ccc(-c4ccc(C(C)=O)cc4)cc3)CC2)CC1	100	8	25
Br.CCc1ccc(OCCCON2C(=N)N=C(N)NC2(C)C)cc1	95	95	64
CC(C)(C)Oc1ccc(CC2NC3(C(=O)N(Cc4ccc(C(C)(C)C)cc4)c4ccccc43)C3C(=O)N(c4ccc(Br)cc4)C(=O)C23)cc1 (stereo not drawn)	94	94	24
CCCCCc1ccc(NC(=O)Nc2ccc(Cn3ncc(N4CCCNCC4)c(Cl)c3=O)cc2)cc1.O=C(O)C(F)(F)F	87	23	15
Cc1ccc2[nH]c(C)cc(=NN=Cc3cccc(Cl)c3)c2c1	100	98	12
O=C(Nc1ccc(Cl)cc1)c1cc(Cl)ccc1NC(=O)C1(c2ccc(Cl)cc2)CCCC1	85	29	13
COc1ccc(C2C(C(=O)Nc3cc(C)ccc3OC)c3ccccc3C(=O)N2C)cc1 (stereo not drawn)	86	3	3
COc1ccc(-c2cccc(NC(=O)c3cccc(C#N)c3)c2)cc1CN1CCN(C)CC1.O=C(O)C(F)(F)F	91	16	25

Compound	Inhibition (Plasmodium falciparum [1]) [%]	Inhibition (Plasmodium falciparum [2]) [%]	Inhibition (HepG2) [%]
O=C(NCCN1CCCC1)N1CCCN(c2ncnc3cc(-c4ccc(Cl)cc4)sc23)CC1.O=C(O)C(F)(F)F	96	32	13
CC(C)NCc1ccc(-c2cccc(CN3CCC(c4ccccc4)CC3)c2)c(C(=O)NCC2CCCCC2)c1.O=C(O)C(F)(F)F	98	76	42
Cc1cc(N[C@@H](Cc2ccccc2)C(=O)NCCc2ccccc2)nc(NCc2ccccc2C)n1.O=C(O)C(F)(F)F	99	85	37
COCCOc1ccc(Nc2nccc(-c3c(-c4cccc(NC(=O)c5c(F)cccc5F)c4)nn4ccccc34)n2)cc1Cl	99	97	53
O=C(Nc1ccc(Br)cc1)N(CCN1CCOCC1)CC(O)COCc1ccc(F)cc1.O=C(O)C(F)(F)F (stereo not drawn)	90	3	5
CC(C)(C)c1ccc(/C=C/C(=O)NCCCCCN2CCC(c3c[nH]c4ccccc34)CC2)cc1	91	12	70
Cc1cccc2nc(-c3ccc(-c4cccc(NC(=O)C(C)CN5CCN(C)CC5)c4)cc3)[nH]c12 (stereo not drawn)	98	51	5
Cc1[nH]c2ccccc2c1C1CCN(CCCCNC(=O)c2ccc(-c3ccc(C#N)cc3)cc2)CC1	100	97	19
CCCCNCc1ccc(OCc2cccc(COc3ccc(CNCCCC)cc3)c2)cc1.Cl	100	35	98
O=C(Nc1cc(Cl)cc(Cl)c1)Nc1ccccc1C(=O)NC1CCCCC1	100	100	12
Cc1cccc2nc(-c3cccc(-c4ccc(CNCCNC(=O)c5ccnn5C)cc4)c3)[nH]c12.O=C(O)C(F)(F)F	100	100	21
O=C(Nc1ccc(N2CCCCC2)c(Cl)c1)c1nc[nH]n1	93	93	0
CCc1cn2c3c(cc(C(=O)N[C@@H](Cc4cccc(Cl)c4)[C@H](O)CNC4CCCCC4)cc13)N(C)S(=O)(=O)CC2.O=CO	97	98	12
COc1ccc2nc(-c3ccccc3)cc(NCCN(C)C)c2c1	100	23	0
CC(C)Cn1c2ccccc2c2nc3nc(N)nc(N)c3nc21	93	0	36
CN(CCCN(C)c1cc(NC(=O)c2ccc(F)cc2)ccn1)Cc1cccc(O)c1.O=C(O)C(F)(F)F	90	0	2
Cc1nc2ccccn2c1C1(O)C(=O)Nc2c(Cl)cc(Cl)cc21 (stereo not drawn)	95	62	0
O=C(Nc1ccc(N2CCN(Cc3ccccc3)CC2)cc1)c1cccs1.O=C(O)C(F)(F)F	87	86	0
O=C(Nc1ccccc1Br)c1cn(-c2ccccc2)nc1-c1cccc([N+](=O)[O-])c1	92	36	7

From ChEMBL document CHEMBL1157539, “Thousands of chemical starting points for antimalarial lead identification” (Nature, 2010)
